Most compounds without a hit are left out; they make up all but 3.5% or so of the library.
GPR151 ag – activators of human GPR151, primary screen, cell-based, PathHunter beta-arrestin, luminescence. 650,000 compounds, 1% hits. PathHunter beta-arrestin GPR151 cells. activation, % at 11.2 µM. G-protein coupled receptor 151 (Homo sapiens), Q8TDV0; in the data active means activation above about 4.9%;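 further: 0% = median of compound wells and 100% = cells with positive control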
FBW7 act – FBW7 E3 ligase activators, primary screen, biochemical, AlphaScreen, human; AID 1259310, 2017; AlphaScreen FBW7–phospho-cyclin E peptide binding, activator screen; 650,000 compounds, 0.13% hits; normalized activity (activation), % at 26.1 µM; F-box/WD repeat-containing protein 7 (Homo sapiens), Q969H0; in the data active means normalized activity above about 1.9%;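 further: purified mutant Fbw7 with reduced substrate affinity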
TEAD-YAP inh – TEAD-YAP interaction inhibition, primary screen, TEAD-YAP interaction inhibitor project, luminescence, HEK-TIYL cells. TEAD-Gal4/YAP UAS-luciferase luminescence. inhibition, % at 9.12 µM. 640,000 compounds, 1.4% hits. AID 1259422, 2018; in the data active means inhibition above about 32%;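 further: 0% = median of test compound wells and 100% = reference inhibitor wells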
MITF primary – MITF inhibitors, primary screen, biochemical, AlphaScreen, human. Microphthalmia-associated transcription factor (Homo sapiens), O75030. AlphaScreen MITF homodimerization, bead proximity signal. inhibition, % at 2.6 µM. 650,000 compounds, 0.91% hits; in the data active means inhibition above about 50%;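 further: 0% = vehicle wells with protein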
Target sequence (O75030 whole entry, looked up): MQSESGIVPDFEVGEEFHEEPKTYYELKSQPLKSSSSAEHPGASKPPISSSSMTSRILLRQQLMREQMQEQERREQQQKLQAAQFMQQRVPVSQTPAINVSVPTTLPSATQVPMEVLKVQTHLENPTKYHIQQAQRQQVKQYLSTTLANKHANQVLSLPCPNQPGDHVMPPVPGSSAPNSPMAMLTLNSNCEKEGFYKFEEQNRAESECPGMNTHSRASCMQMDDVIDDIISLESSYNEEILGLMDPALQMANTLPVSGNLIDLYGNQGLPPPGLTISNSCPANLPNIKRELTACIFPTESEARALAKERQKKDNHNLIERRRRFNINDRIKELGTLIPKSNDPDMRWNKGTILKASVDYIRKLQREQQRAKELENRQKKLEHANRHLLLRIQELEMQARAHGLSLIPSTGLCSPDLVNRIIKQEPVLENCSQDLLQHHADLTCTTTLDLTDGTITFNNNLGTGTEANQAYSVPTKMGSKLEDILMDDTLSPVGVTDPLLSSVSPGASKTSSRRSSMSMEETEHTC
Starred values were filed as active, the others as inactive.

For COc1ccc(NC(=O)CSc2nc3ccccc3o2)cc1OC the results were GPR151 ag -1.9, FBW7 act 0.5, TEAD-YAP inh 32.6* and MITF primary 0.9.
Screening CCOC(=O)C1=C(c2ccccc2)N=c2s/c(=C\c3ccc4c(c3)OCO4)c(=O)n2C1c1cc(C(C)C)c(OC)cc1C (stereo not given) returned GPR151 ag -0.7, FBW7 act 2.7*, TEAD-YAP inh -2.5 and MITF primary 18.5.
For CC(=O)Oc1cccc2ccc(/C=C/c3cccc(F)c3)nc12 the results were GPR151 ag -4.8, FBW7 act 0.1, TEAD-YAP inh 39.8* and MITF primary -7.4.
Cc1cc(OCCOCCN2CCCC2)ccc1C(C)C was read as GPR151 ag 3.6, FBW7 act -0.3, TEAD-YAP inh 1.6 and MITF primary 25.3.
Cc1ccc(Nc2nc(-c3ccccn3)cs2)cc1 was read as GPR151 ag -4.1, FBW7 act -1.4, TEAD-YAP inh 55.4* and MITF primary -5.1.
`Nc1c(C(=O)Nc2ccc(S(N)(=O)=O)cc2)sc2nc(-c3cccs3)cc(C(F)(F)F)c12` gave GPR151 ag 1.0, FBW7 act 0.1, TEAD-YAP inh 0.0 and MITF primary 0.2.
`Cc1ccc(Nc2nc(-c3c(C)nc4ncccn34)cs2)c(C)c1` gave GPR151 ag -0.5, FBW7 act -0.1, TEAD-YAP inh 51.9* and MITF primary 12.2.
O=C(Nc1nc(-c2ccc(F)c(F)c2)cs1)c1ccc([N+](=O)[O-])cc1 was read as GPR151 ag 0.5, FBW7 act -0.1, TEAD-YAP inh -0.9 and MITF primary -7.2.
For CC(=O)c1c(C)[nH]c(C(=O)N2CCN(c3cc(Cl)ccc3C)CC2)c1C the results were GPR151 ag -1.2, FBW7 act 0.1, TEAD-YAP inh -1.7 and MITF primary 7.8.
`Oc1c(C(c2ccc(F)cc2)N2CCOCC2)ccc2cccnc12` (stereo not given) gave GPR151 ag 0.6, FBW7 act -2.0, TEAD-YAP inh 76.2* and MITF primary 26.6.
CCCOc1ccc(/C(=N\O)C(C)(C)NO)cc1 was read as GPR151 ag -1.7, FBW7 act 0.1, TEAD-YAP inh -22.9 and MITF primary -14.3.
For CCOC(=O)/C(=C/Nc1ccccc1)NC(=O)c1ccc([N+](=O)[O-])cc1 the results were GPR151 ag 0.2, FBW7 act 0.0, TEAD-YAP inh 5.7 and MITF primary -5.5.
`O=C1NC(=S)N/C1=C\C=C\c1ccc([N+](=O)[O-])o1` gave GPR151 ag 2.1, FBW7 act -0.4, TEAD-YAP inh 88.7* and MITF primary 77.8*.
For CC(C)(C)C(=O)Nc1sc2c(c1C(=O)Nc1cccc3ccccc13)CCC2 the results were GPR151 ag -0.7, FBW7 act 0.1, TEAD-YAP inh 18.1 and MITF primary 9.5.
COc1ccccc1-c1csc(NC(=O)c2cc(OC)c(OC)c(OC)c2)n1 was read as GPR151 ag -0.3, FBW7 act -0.1, TEAD-YAP inh 12.0 and MITF primary inactive.
Screening CCOC(=O)COc1ccc(S(=O)(=O)NCCc2ccccc2)cc1 returned GPR151 ag -0.3, FBW7 act 0.0, TEAD-YAP inh 7.6 and MITF primary 4.1.
`Cc1cccn2c(=O)c3cc(C(=O)NCCc4ccccc4)n(C)c3nc12` gave GPR151 ag 0.5, FBW7 act 0.2, TEAD-YAP inh 6.7 and MITF primary 15.7.
For CC(C)(C)c1ccc(-c2nc3cc(NC(=S)NC(=O)c4ccco4)ccc3o2)cc1 the results were GPR151 ag 4.7, FBW7 act 1.0, TEAD-YAP inh 43.4* and MITF primary 12.7.
`CC(=O)N1CCc2cc(Br)cc(S(=O)(=O)NCCCN3CCN(C)CC3)c21` gave GPR151 ag -0.2, FBW7 act 0.1, TEAD-YAP inh 2.3 and MITF primary 10.3.
Cc1oc(-c2ccccc2Cl)nc1CS(=O)CC(=O)NCc1ccc2c(c1)OCO2 (stereo not given) was read as GPR151 ag -0.6, FBW7 act 3.9*, TEAD-YAP inh 9.6 and MITF primary 18.3.
Screening CCOc1ccc2nc(N3CCC(C(=O)O)CC3)sc2c1 returned GPR151 ag 0.8, FBW7 act -0.3, TEAD-YAP inh 58.0* and MITF primary -1.4.
For CC(=O)c1cccc(-c2cnc3ccc(NCc4cccs4)nn23)c1 the results were GPR151 ag -0.5, FBW7 act -0.1, TEAD-YAP inh 7.3 and MITF primary -0.5.
For CN(Cc1ccccc1)S(=O)(=O)c1cc(C(=O)Nc2ccc(Oc3ccccc3)cc2)ccc1F the results were GPR151 ag 0.0, FBW7 act 0.1, TEAD-YAP inh 61.4* and MITF primary 27.5.
Screening Cc1ccc2c(c1)C1C=CCC1C(C(=O)O)N2 (stereo not given) returned GPR151 ag 0.2, FBW7 act -1.7, TEAD-YAP inh -5.6 and MITF primary 69.8*.
`O=c1c(CN2CCN(c3cccc(C(F)(F)F)c3)CC2)coc2ccccc12` gave GPR151 ag 0.5, FBW7 act -0.1, TEAD-YAP inh 62.2* and MITF primary 35.4.
For CC(NC(=O)C(O)CNC(C)(C)C)C1COc2ccccc2O1 (stereo not given) the results were GPR151 ag 0.2, FBW7 act 0.1, TEAD-YAP inh 8.6 and MITF primary 34.3.
Screening O=c1cc(CSc2nnnn2-c2ccc(O)cc2)nc2sc3ccccc3n12 returned GPR151 ag 0.2, FBW7 act 0.1, TEAD-YAP inh 7.8 and MITF primary 15.4.
For CC(=O)c1c(-c2ccccc2)[nH]c2ccccc12 the results were GPR151 ag 4.3, FBW7 act 0.0, TEAD-YAP inh 46.4* and MITF primary 5.4.
Screening CC(C)C(=O)N1CC[C@@H]2[C@H](CCCN2C(=O)Cc2cccc(F)c2F)C1 returned GPR151 ag 0.9, FBW7 act 0.0, TEAD-YAP inh 3.3 and MITF primary 2.6.
For NC(=O)c1c(Cl)nsc1S(=O)(=O)Cc1ccccc1 the results were GPR151 ag -2.3, FBW7 act -0.1, TEAD-YAP inh 45.5* and MITF primary -1.1.
Screening CCOC(=O)C1CCN(c2c(NCc3ccc(F)cc3)c(=O)c2=O)CC1 returned GPR151 ag -1.7, FBW7 act 0.1, TEAD-YAP inh 64.3* and MITF primary 12.2.
OCCN1CCN(C(c2ccc(Cl)cc2)c2ccc3cccnc3c2O)CC1 (stereo not given) was read as GPR151 ag 0.4, FBW7 act -0.5, TEAD-YAP inh 73.5* and MITF primary 20.7.
Screening COc1ccc(NC(=O)c2cc([N+](=O)[O-])ccc2Cl)cc1 returned GPR151 ag 0.7, FBW7 act 0.1, TEAD-YAP inh 34.5* and MITF primary 3.5.
COCCNC(=O)c1cc(Nc2cc(C)ccc2C)nc2ccccc12 was read as GPR151 ag -0.3, FBW7 act -0.1, TEAD-YAP inh 5.6 and MITF primary -9.2.
For Cc1cccc(-n2ncc3c(Nc4cccc(C)c4C)ncnc32)c1 the results were GPR151 ag 0.0, FBW7 act -0.1, TEAD-YAP inh 42.2* and MITF primary -5.2.
For CCOC(=O)c1ccc(-n2sc3c(c2=S)-c2cc(C)ccc2NC3(C)C)cc1 the results were GPR151 ag -1.0, FBW7 act 0.3, TEAD-YAP inh 10.2 and MITF primary 75.8*.
Screening COc1cccc(Nc2nnc(SCC(=O)NNC(=O)c3ccccn3)s2)c1 returned GPR151 ag 0.1, FBW7 act -0.9, TEAD-YAP inh 79.3* and MITF primary 11.0.
CC1CC(C)CN(C(=O)C2CCCN(S(=O)(=O)c3ccc4c(c3)oc(=O)n4C)C2)C1 (stereo not given) was read as GPR151 ag -0.4, FBW7 act 0.1, TEAD-YAP inh 4.6 and MITF primary 18.3.

Screening results deposited in PubChem by The Scripps Research Institute Molecular Screening Center.
